Hits are enriched below; roughly 7.3% of the tested compounds scored in any of these assays.
SMN2 splice up – increases expression of the SMN2 splice variant; HEK293 SMN2-luciferase splicing reporter, luminescence, 30-36 h; Potency, µM (highest dose often 46.1 µM), for the others: top-dose activity change, positive = activation, usual class: activators; actives 2.8% (n = 210,000); AID 1458; further: % of control where 0% means no effect; nearly all actives have a fitted effect of over 55% in size
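HEK293 cells carry an SMN2 minigene-luciferase reporter in which exon 7 inclusion puts luciferase in frame. Cells were seeded at 2000 cells/well, attached for 10-12 hours, then exposed to compounds for 30-36 hours at 37C before ONE-Glo luminescence.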
FLuc counter – counter-screen for miR-21 project: firefly luciferase inhibitors or activators. AID 588342. purified FLuc, Km substrates, luminescence inhibition. actives 6.9% (n = 360,000). Potency, µM (highest dose often 57.5 µM), for inactives: at the top dose activity change, negative = inhibition, actives largely listed as inhibitors. P08659;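 further: plate controls were vehicle for no effect and reference inhibitor for full effect; nearly all actives have a fitted effect of over 55% in size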
Target sequence (P08659 whole entry, looked up): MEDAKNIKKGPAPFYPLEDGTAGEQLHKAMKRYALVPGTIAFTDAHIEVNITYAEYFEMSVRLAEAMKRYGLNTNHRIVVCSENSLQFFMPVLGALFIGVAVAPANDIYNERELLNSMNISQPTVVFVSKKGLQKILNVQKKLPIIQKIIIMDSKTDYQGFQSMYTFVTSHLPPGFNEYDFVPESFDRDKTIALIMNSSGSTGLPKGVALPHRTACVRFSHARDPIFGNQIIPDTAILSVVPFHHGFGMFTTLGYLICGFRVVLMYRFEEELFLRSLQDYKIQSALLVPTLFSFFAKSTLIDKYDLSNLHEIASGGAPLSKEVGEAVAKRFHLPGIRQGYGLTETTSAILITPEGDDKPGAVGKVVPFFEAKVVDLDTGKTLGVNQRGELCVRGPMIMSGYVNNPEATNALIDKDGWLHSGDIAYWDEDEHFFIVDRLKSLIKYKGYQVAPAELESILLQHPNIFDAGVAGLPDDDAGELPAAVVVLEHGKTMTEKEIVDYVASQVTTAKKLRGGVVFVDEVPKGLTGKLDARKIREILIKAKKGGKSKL
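Purified P. pyralis luciferase, 10 nM final, with Km-level 10 uM D-luciferin and 10 uM ATP in 50 mM Tris acetate pH 7.5, 10 mM Mg acetate, 0.01% Tween-20, 0.05% BSA; 6-point qHTS titration about 60 µM downward; luminescence read.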
p53 reactivation – restores transcriptional activity of mutant p53; H1299 p53-A138V BP100-luciferase reporter, luminescence, 24 h; Potency, µM (series often up to 92.2 µM), for inactives: at the top dose activity change, positive = activation, hits mostly activators; actives 0.063% (n = 320,000); AID 504706; further: % of control where 0% means no effect; nearly all actives have a fitted effect of over 45% in size
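p53-null H1299 cells stably carrying temperature-sensitive p53-A138V and a BP100-luciferase reporter were pinned with compounds (4-point, 1:5 series) and held 24 hrs at 37 deg C. Luminescence was read 10 min after detection reagent.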
Rab9 promoter act – activates the Rab9 promoter; Huh7 Rab9 promoter-luciferase reporter, luminescence, 24 h; Potency, µM (highest dose often 9.22 µM), without a hit: at the highest dose activation, negative = inhibition, actives largely listed as activators; actives 2.8% (n = 320,000); AID 485297; further: % of control where 0% means no effect; nearly all actives have a fitted effect of over 60% in size
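Huh7 reporter line, Rab9 promoter upstream of luciferase. Compound exposure 24 h at 37 °C in reduced-serum medium with 10% FBS. Read-out: luminescence.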
NPC1 promoter act – activators of NPC1 promoter | Huh7 NPC1 promoter luciferase reporter, 24 h | Potency, µM (titrated, usually from 9.22 µM), inactives show at the highest dose activation, actives largely listed as activators | actives 2.4% (n = 320,000) | AID 485313; further: % of control where 0% means no effect; nearly all actives have a fitted effect of over 60% in size
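Luminescence read-out of NPC1 promoter-driven luciferase in stably transfected Huh7 cells; compounds delivered in DMSO and left 24 h at 37C, 5% CO2, qHTS titration format.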
ELG1 genotoxic – genotoxicity induction in ELG1-luciferase HEK293T cells. HEK293T ELG1-luciferase reporter, luminescence, 16 h. Potency, µM (series often up to 46 µM), for the others: at the top dose activity change, positive = activation, most hits filed as activators. actives 1.3% (n = 330,000). AID 504466; further: % of control where 0% means no effect; nearly all actives have a fitted effect of over 60% in size
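HEK293T cells expressing luciferase-tagged ELG1 were treated with compound or DMSO for 16 hr at 37°C. Luciferase activity was then read after 30 min with ONE-Glo at room temperature; rising signal flags genetic stress.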
An asterisk follows results filed as active; u = inconclusive; x = no result shown; [ ] = another dose, or the depositor's remark. The call rests on the fitted dose curve; in most records, active means well fitted curve in the direction sought with a large enough effect; inconclusive means small, poorly fitted or top-dose-only effect, or another doubt; inactive means no such curve, though single readings can be large; an effect the other way counts as inactive or inconclusive. Potency means the concentration at half of the fitted maximal effect.

SMILES | SMN2 splice up | FLuc counter | p53 reactivation | Rab9 promoter act | NPC1 promoter act | ELG1 genotoxic
CCCCNc1nc(C)nc2c1nc(-c1ccccc1)n2CCCN1CCCCC1C (stereo unspecified) | -10% | x | x | x | x | x
N#Cc1c(NC(=O)c2ccncc2)sc2c1CCC2 | u | 13µM* | 18% | 18% | 14% | 20%
O=C(COC(=O)c1ccccn1)c1ccc(Br)cc1 | 4% | 2.4µM* | -1% | 3% | 1% | 0%
Cc1cc(C(=O)Nc2sc3c(c2C#N)CCCCC3)cs1 | 11µM* | 0.95µM* | x | 1.1µM* | u | 0.82µM*
COc1cc(C(=O)Nc2sc3c(c2C#N)CCCC3)c(Br)c(OC)c1OC | 7% | -18% | x | x | x | x
COc1ccc(OC)c(Nc2sc(C(=O)c3ccccc3)c(N)c2S(=O)(=O)c2ccccc2)c1 | -10% | 1% | x | x | x | x
O=S(=O)(Nc1ccc2c(c1)OCO2)c1cccs1 | -3% | -3% | -4% | 2% | 0% | -2%
CN=c1scc(-c2cccs2)n1/N=C/c1ccc(O)c(O)c1O | 13µM* | 1.7µM* | x | 0.79µM* | u | u
COCC(=O)N1CCC2(CC1)CCN(C(=O)Nc1cccc(C#N)c1)CC2 | -3% | x | x | x | x | x
N/C(=N\OS(=O)(=O)c1ccccc1)c1ccccn1 | -6% | -9% | 7% | 0% | 0% | 3%
Cc1cc(C)cc(NC(=O)C(=O)NCC(c2ccc3c(c2)OCO3)N2CCOCC2)c1 (stereo unspecified) | x | -3% | x | x | x | x
COc1cccc2cc(CC(=O)c3ccc(C)c(C)c3)c(=O)oc12 | x | 17µM* | 2% | 24% | 6% | 9%
O=C(Cn1nnc2ccccc21)OCc1ccccc1 | x | 21µM* | 2% | 0% | -6% | 1%
Cc1nn2c(C)c(C(=O)NC(C)c3ccccc3)cnc2c1-c1ccc(F)cc1 (stereo unspecified) | x | -2% | x | x | x | x
O=C(O)CNCCc1ccccc1 | -1%[9.22 µM] | x | x | x | x | x
CC1=NOC(=O)/C1=C\c1ccc(-c2ccc(Cl)cc2Cl)o1 | -7% | 5.4µM* | -1% | -2% | -13% | 0%
Cc1nnc(SCc2ccccc2)[nH]c1=O | x | u | 0% | 3% | -1% | -1%
CCCCn1cnc2cc(NCc3ccncc3)ccc21 | -20% | 5% | 0% | -4% | -4% | 10%
Cc1ccc(C(=O)CN2C(=O)NC3(CCCCCC3)C2=O)c(C)c1 | x | u | 17% | u | 4µM* | 16µM*
COc1cccc2oc3ccc(C#CC4(N)CCCCC4)cc3c(=O)c12 | x | 6µM* | x | u | u | 18µM*
Cc1nnc(N/N=C/c2cccc(OCc3ccc(Cl)c(Cl)c3)c2)n1N | 4%[1.84 µM] | 17µM* | u | u | 21% | 5%
CCOC(=O)c1c(N)sc(C(=O)Nc2ccccc2F)c1C | 8.9µM* | 1.9µM* | 26% | 0.4µM* | 2.5µM* | u
Cc1ccc(NC(=O)c2cc3ccccc3cc2O)cc1 | x | 1.1µM* | u | 2.8µM* | 2µM* | u
CCCCCc1ccc(-c2ccc(Br)cc2)nc1 | -1% | 2.1µM* | x | x | x | x
Cn1c(=O)c2sccc2n2c(CCCC(=O)NC3CCCCC3)nnc12 | x | -8% | x | x | x | x
O=C(CSc1nc(-c2ccccc2)cs1)NCc1ccco1 | -8% | u | 11% | 3% | 0% | 23µM*
O=C(O)c1cn(-c2ccccc2)nc1-c1cccnc1 | 12% | -3% | -2% | 1% | -1% | 0%
O=C(CSc1nnc(-c2ccccc2)o1)Nc1ccccc1F | 0.79µM* | -12% | -16% | 0.0032µM* | 23% | u
